From PubChem BioAssay
Shown are actives, neighbours in structure and some others; about 19% of the full set was active somewhere.
Pf growth 48h – Primary qHTS for delayed death inhibitors of the malarial parasite plastid, 48 hour incubation. P. falciparum luciferase growth in erythrocytes, 48 h. Potency, µM (titrated, usually from 28.7 µM), usual class: inhibitors. actives 5.9% (n = 310,000). AID 504832, 2011
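Read-out is firefly luciferase luminescence from an integrated reporter in P. falciparum, so falling signal marks reduced parasite growth. Infected erythrocytes were at 2% hematocrit and 0.1% parasitemia (final) in Albumax-supplemented RPMI 1640.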
Lassa entry inh – qHTS for Inhibitors of binding or entry into cells for Lassa Virus | Lassa virus pseudotype entry inhibition, cell reporter | Potency, µM (doses to about 37.9 µM), usual class: inhibitors | actives 1.2% (n = 300,000) | AID 540256, 2011; calls by dose curve; tested in HEK293 cells; note: nearly all actives have a fitted effect of over 50% in size
Shiga toxin inh – A qHTS for Small Molecule Inhibitors of Shiga Toxin. actives 9.2% (n = 290,000). Vero cells, Shiga toxin protein synthesis inhibition reporter. inhibition, % at 38.7 µM; in the data active = inhibition mostly above about 28%, no sharp cut-off; inactive = mostly below about 43%
Pf growth 96h – Primary qHTS for delayed death inhibitors of the malarial parasite plastid, 96 hour incubation | P. falciparum luciferase reporter growth, 96 h | Potency, µM (top dose mostly 28.7 µM), most hits filed as inhibitors | actives 6.9% (n = 320,000)
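P. falciparum expressing integrated firefly luciferase, in erythrocytes at 2% hematocrit, 0.05% parasitemia, incubated with compounds 96 h at 37 C, 5% CO2. Growth inhibition read as loss of luminescence; two-generation exposure targets delayed-death apicoplast inhibitors.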
Marburg entry inh – qHTS for inhibitors of binding or entry into cells for Marburg Virus | Marburg virus pseudotyped entry inhibition, cell reporter | Potency, µM (series often up to 37.8 µM), usual class: inhibitors | actives 1.8% (n = 300,000) | AID 540276, 2011; calls by dose curve; tested in HEK293 cells
CHX counter – Cycloheximide Counterscreen for Small Molecule Inhibitors of Shiga Toxin | cell reporter, cycloheximide protein synthesis inhibition counterscreen | max response, % | actives 12% (n = 300,000) | AID 2314, 2010; in the data active = max response mostly above about 13%, no sharp cut-off; inactive = mostly below about 14%; note: read at 38.3 µM for the half of the compounds with a filed dose
Each line names hits and unclear results; the compound was inactive in the other large screens. Unless noted, calls come from the whole dose curve; as a rule, active = well fitted inhibition curve with a large enough effect; inconclusive = small, poorly fitted or top-dose-only effect, or another doubt; inactive = no such curve, though single readings can be large or run the other way.

Cc1ccc(C(=O)N/N=C/c2ccoc2)cc1C	Shiga toxin inh 63.3, CHX counter 40.9 (no result: Lassa entry inh, Marburg entry inh)
O=[N+]([O-])c1cccnc1Oc1ccc(C2SCCS2)cc1	Pf growth 48h 4.65µM, Shiga toxin inh 72.6, Pf growth 96h 10.4µM, CHX counter 57.6 (no result: Lassa entry inh)
COC(=O)c1ccc(Cn2nnc3c(=O)[nH]c(C4CCCN(S(=O)(=O)c5ccccc5)C4)nc32)cc1 (centres undefined)	Pf growth 48h inconclusive
CCC(C)NC(=O)C1CCN(S(=O)(=O)c2cccc3cccnc23)CC1 (centres undefined)	none (no result: Pf growth 48h, Lassa entry inh, Marburg entry inh)
CCOC(=O)c1cccc(NC(=O)CCc2c(C)nn(-c3ccc(N4CCOCC4)nn3)c2C)c1	none (no result: Pf growth 48h, Shiga toxin inh, Pf growth 96h, Marburg entry inh, CHX counter)
CCN1CCN(C(=S)NC(=O)c2cccs2)CC1	Pf growth 48h inconclusive
COc1ccc(C2CC(c3cccs3)=Nc3ccccc3S2)cc1 (centres undefined)	Shiga toxin inh 83, Pf growth 96h inconclusive, CHX counter 61 (no result: Lassa entry inh, Marburg entry inh)
COC(=O)[C@H]1[C@H]2C[C@@H]3c4[nH]c5ccccc5c4CCN3C[C@H]2C[C@@H](OC(=O)c2cc(OC)c(OC)c(OC)c2)[C@@H]1OC	Pf growth 48h 0.38µM (no result: Lassa entry inh, Shiga toxin inh, Marburg entry inh, CHX counter)
O=[N+]([O-])c1ccc(Oc2ccc(OCc3ccccc3)cc2)nc1	none (no result: Pf growth 48h)
Cc1cnc(NC(=O)NCC2CCCC(CNC(=O)Nc3ncc(C)s3)C2)s1 (centres undefined)	Pf growth 48h inconclusive, Lassa entry inh inconclusive, Pf growth 96h inconclusive, Marburg entry inh inconclusive
Cc1ccc(S(=O)(=O)Nc2cccc(C(=O)NCC(c3ccco3)N3CCCCC3)c2)cc1F (centres undefined)	Pf growth 48h inconclusive, Marburg entry inh inconclusive (no result: Shiga toxin inh, CHX counter)
COc1ccc(C(=O)NNC(=O)c2ccc(S(=O)(=O)N3CCCCC3)cc2)cc1	none
C/C(=C\c1ccccc1)C(=O)NC1CCSC1=O (centres undefined)	CHX counter 18
CCCCc1ccc(Nc2ncnc3nc[nH]c23)cc1	CHX counter 23 (no result: Pf growth 48h, Lassa entry inh, Marburg entry inh)
O=C(COC(=O)c1cccc(NC(=O)c2ccco2)c1)c1ccc(Br)cc1	Shiga toxin inh 117, CHX counter 80
CCOc1cccc(C(=O)N/N=C/c2ccoc2)c1	Shiga toxin inh 49.3, CHX counter 23.9
CC(/C=N/NC(=O)C(O)c1ccccc1)=C\c1ccccc1 (centres undefined)	Shiga toxin inh 45, CHX counter 14
Cc1cc(NC(=O)C2C3C(=O)N(Cc4ccc(Cl)cc4)C(C(=O)NC(C)(C)C)C34C=CC2(C)O4)no1 (centres undefined)	none
Cc1ccc(NC(=O)C(c2ccccc2)N(C)C)cc1Cl (centres undefined)	Lassa entry inh inconclusive, Pf growth 96h inconclusive, Marburg entry inh 11µM
Cn1c(O)c(N=NC(=O)CNC(=O)c2ccco2)c2ccccc21	none (no result: Lassa entry inh, Marburg entry inh)
O=C(C1CCC1)N1CCC(c2nc3c(nnn3Cc3c(F)cccc3Cl)c(=O)[nH]2)CC1	Pf growth 48h 13.1µM, Lassa entry inh inconclusive, Marburg entry inh inconclusive
COc1ccc(NC(=O)CSc2ccc3nnc(-c4ccccn4)n3n2)cc1	Pf growth 48h inconclusive, Pf growth 96h 12µM
CC(=O)n1cc([C@@H]2C=C(C(=O)N3CCN(Cc4ccc5c(c4)OCO5)CC3)O[C@H](OCCCCO)C2)c2ccccc21	Pf growth 48h inconclusive, Pf growth 96h 12µM (no result: Lassa entry inh, Marburg entry inh)
COC(=O)c1c(C)c2c(C)cc3ccccn3c-2c1C(=O)OC	none (no result: Pf growth 96h)
Cc1c(C)n(CCc2ccccc2)c2ncnc(NCCCO)c12	Shiga toxin inh 101.7, CHX counter 48.0 (no result: Lassa entry inh, Marburg entry inh)
Cc1cccc(NC(=S)NC2CC3CCCC(C2)N3Cc2cccs2)c1 (centres undefined)	Pf growth 48h inconclusive, Lassa entry inh inconclusive, Pf growth 96h 10µM, Marburg entry inh 1.6µM
COc1ccc(NC(=O)CSCc2ccc(C#N)cc2)c(OC)c1	Pf growth 96h inconclusive
CCCS(=O)(=O)NCCc1cc2ccc(C)cc2[nH]c1=O	Lassa entry inh inconclusive, Shiga toxin inh 28, CHX counter 12
N=c1sccn1CC(=O)Nc1ccc2c(c1)CCC2	Marburg entry inh inconclusive
COc1ccc(-c2nnc3n(CCc4ccccc4)c(=O)c4ccccc4n23)c(OC)c1	Pf growth 48h 13.1µM, Lassa entry inh inconclusive, Pf growth 96h 4.65µM, Marburg entry inh 10µM
COc1ccc2sc(/C=C/c3ccccc3O)[n+](C)c2c1	none
Oc1c(Cl)cc(Cl)cc1C=Nc1cc(C(F)(F)F)ccc1N1CCc2ccccc2C1	Shiga toxin inh 81.3, CHX counter 51.7 (no result: Lassa entry inh, Marburg entry inh)
Cc1cccc(Cn2nnc3c2C(=O)c2ccccc2C3=O)c1	Pf growth 48h inconclusive, Lassa entry inh inconclusive, Shiga toxin inh active, Pf growth 96h 2.9µM, Marburg entry inh inconclusive, CHX counter 27
CC(=O)c1cccc(NC(=O)C2CCN(S(=O)(=O)c3c(C)n[nH]c3C)CC2)c1	none
Cc1ccccc1C(=O)NCC(c1ccc(N(C)C)cc1)N1CCCC1 (centres undefined)	none (no result: Pf growth 48h, Shiga toxin inh, Pf growth 96h, Marburg entry inh, CHX counter)
COc1ccc(/C=N/N2C(=O)CSC2=S)cc1	Lassa entry inh inconclusive, Pf growth 96h inconclusive, Marburg entry inh inconclusive
Cc1ccc(NC(=O)CN2C(=O)COc3ccc(S(=O)(=O)NC4CCCC4)cc32)c(Cl)c1	none (no result: Pf growth 48h, Shiga toxin inh, Pf growth 96h, Marburg entry inh, CHX counter)
Cc1ccc(O)c(NC(=O)c2cc(-c3ccccc3Cl)on2)c1	Pf growth 48h inconclusive, Shiga toxin inh 78, Pf growth 96h inconclusive, Marburg entry inh inconclusive, CHX counter 34
CS(=O)(=O)N1N=C(c2cccs2)CC1c1ccccc1 (centres undefined)	Pf growth 48h inconclusive, Pf growth 96h inconclusive, CHX counter 13 (no result: Lassa entry inh, Marburg entry inh)
Nc1nc(CSc2ccc(Cl)cc2)nc(N2CCCCC2)n1	Marburg entry inh inconclusive (no result: Lassa entry inh)
CC(NC(=O)c1ccc2ccccc2n1)c1ccc(S(N)(=O)=O)cc1 (centres undefined)	none (no result: Lassa entry inh)
Cc1ccc2c(Cl)c(C(=O)NCCc3ccccc3)sc2c1	Shiga toxin inh 124, Pf growth 96h inconclusive, CHX counter 48
Cc1ccc(C2=C(CC(=O)O)C(=O)CC2)cc1	Pf growth 96h 4.65µM, Marburg entry inh inconclusive
Cc1ccc2c(c1)N(CC(=O)N1CCCCCC1)C(=O)c1cccnc1O2	none (no result: Lassa entry inh, Marburg entry inh)
CCc1ccccc1OCC(=O)Nc1cccc(S(=O)(=O)NC2=NCCCCC2)c1	none (no result: Lassa entry inh, Shiga toxin inh, Marburg entry inh, CHX counter)
Cc1ccc(Cn2c(SCCN3CCCCC3)nc3c2c(=O)n(C)c(=O)n3C)cc1	Lassa entry inh inconclusive, Pf growth 96h inconclusive, Marburg entry inh inconclusive
CC(/C=N/NC(=O)c1cc(C(C)C)[nH]n1)=C\c1ccccc1	Lassa entry inh inconclusive, Marburg entry inh inconclusive
COc1ccc(-c2cc(C(=O)Nc3cc(C)ccc3O)no2)cc1	Pf growth 96h 3.3µM, CHX counter 14 (no result: Lassa entry inh)
CCn1cc(C2=NC(CCSC)CO2)c2ccccc21 (centres undefined)	CHX counter 18
CCC1CC(C(=O)Nc2ccccc2)C(=O)O1 (centres undefined)	Marburg entry inh inconclusive (no result: Pf growth 48h, Shiga toxin inh, Pf growth 96h, CHX counter)
CCc1ccc(S(=O)(=O)/N=C2\C=C(NS(=O)(=O)c3ccccc3)C(=O)c3ccccc32)cc1	Shiga toxin inh 44, CHX counter 30 (no result: Lassa entry inh, Marburg entry inh)
CCCCOC(=O)n1c(=O)oc2ccccc21	Pf growth 96h inconclusive, CHX counter 26
O=c1[nH]c(C2CCN(S(=O)(=O)c3ccccc3C(F)(F)F)CC2)nc2c1nnn2Cc1cccc(F)c1	Pf growth 48h 2.6µM, Lassa entry inh inconclusive, Pf growth 96h inconclusive, Marburg entry inh inconclusive
O=C(Nc1ccccc1)C(O)C(O)C(=O)Nc1ccccc1 (centres undefined)	none (no result: Lassa entry inh, Marburg entry inh)
Cc1ccc(S(=O)(=O)N2CCOC2CNC(=O)C(=O)NCCCc2ccccc2)cc1 (centres undefined)	none
